Experimental data: PubChem BioAssay
A number with no mark means an inactive call.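 How the source made its calls: active means fluorescence slope after compound addition differing from the mean of all screened samples at 99.7% confidence, in either direction; inactive means the rest.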

Molecular target: Alpha-2C adrenergic receptor (Homo sapiens) (UniProt P18825)
Experiment: modulators of alpha2C/GIRK thallium flux, primary screen, cell-based, HEK293 alpha2C/GIRK1/2 (AID 624);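 further: slope of fluorescence ratio to pre-addition baseline per second over 15 to 24 s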
Settings: thallium flux BTC fluorescence, at 10 µM, actives lie on both sides

Alpha-2C adrenergic receptor (Homo sapiens), sequence (P18825 whole entry, looked up): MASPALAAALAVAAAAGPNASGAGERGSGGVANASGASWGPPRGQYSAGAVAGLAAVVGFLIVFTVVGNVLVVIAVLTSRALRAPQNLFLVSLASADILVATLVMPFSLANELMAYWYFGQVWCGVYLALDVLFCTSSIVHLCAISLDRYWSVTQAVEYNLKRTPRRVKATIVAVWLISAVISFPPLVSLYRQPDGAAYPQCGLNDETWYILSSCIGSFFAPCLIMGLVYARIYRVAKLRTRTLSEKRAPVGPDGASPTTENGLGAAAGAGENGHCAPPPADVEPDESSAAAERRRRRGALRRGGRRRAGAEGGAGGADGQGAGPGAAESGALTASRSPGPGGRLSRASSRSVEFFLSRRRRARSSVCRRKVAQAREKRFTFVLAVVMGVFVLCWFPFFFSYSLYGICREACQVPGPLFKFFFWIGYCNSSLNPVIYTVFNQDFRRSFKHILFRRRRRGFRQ

Row | SMILES | slope
1 | Cn1cnc2cc(NC(=O)c3ccc(Cl)cc3)ccc21 | 0.00603
2 | CC(=O)NCC(=O)N(Cc1ccco1)C1(C(=O)NC2CCCCC2)CCCCC1 | 0.00597
3 | COc1ccc2[nH]c(=O)c(CN(Cc3cccs3)S(=O)(=O)c3cccc4nsnc34)cc2c1 | 0.00524
4 | Cc1ccc2oc(=O)c3cnn(CC(=O)NCCC(C)C)c3c2c1 | 0.0065
5 | CC12CCC(C(=O)N3CCCCC3)(CC1=O)C2(C)C (centres undefined) | 0.00667
6 | CC1(C)CC(=O)C=C(Nc2ccc(OCC(F)(F)C(F)F)cc2)C1 | 0.00531
7 | Cc1cc(C)cc(-n2nnc(C(=O)NCc3ccco3)c2N)c1 | 0.00643
8 | CC(C)Oc1ccc(N2CC(C(=O)Nc3ccccc3F)CC2=O)cc1 (centres undefined) | 0.00384
9 | O=C(Nc1nccs1)c1cccc(NC(=O)C2CC2)c1 | 0.00472
10 | CCOc1ccccc1C(=O)Nc1nnc(CC)s1 | 0.00564
11 | COc1ccc(C(=O)N2CCN(S(=O)(=O)c3cc(Cl)ccc3OC)CC2)cc1 | 0.00259
12 | [N-]=[N+]=CC(=O)CC(c1ccccc1)N1C(=O)c2ccccc2C1=O (centres undefined) | 0.00641
13 | O=C(O)c1c(Cl)c(Cl)c(Cl)c(Cl)c1C(=O)N1CCOCC1 | 0.00588
14 | CCOc1ccccc1OCC(=O)NCc1ccco1 | 0.00437
15 | CC1CCN(Cc2ccc(NC(=O)C3CCN(c4nnc(-n5cccc5)s4)CC3)cc2)CC1 | 0.0059
16 | Cc1cc(Oc2ccc(Cl)cc2)nc(-c2ccccc2O)n1 | 0.00665
17 | C=C(C)Cn1c(N2CCN(CC)CC2)nc2c1c(=O)[nH]c(=O)n2C | 0.00582
18 | CCOCCc1nnc(NC(=O)c2ccc(OC)c(OC)c2)s1 | 0.00549
19 | COc1cc(CN2CCN(C(=O)CC(C)C)CC2)cc(OC)c1O | 0.00548
20 | c1ccc2c(c1)sc1nnnn12 | 0.00357

Row | SMILES | slope
21 | COC(=O)c1cc(Br)c(=O)n(-c2ccc(OC)cc2)c1 | 0.00452
22 | COc1cc(C(=O)N2CCC(NC(=O)C(Cc3ccc(C)cc3)NC(C)=O)CC2)cc(OC)c1OC (centres undefined) | 0.00562
23 | Cc1ccccc1NS(=O)(=O)c1cc(S(C)(=O)=O)ccc1Cl | 0.00562
24 | COc1ccccc1OCCOc1ccccc1/C=N/n1cnnc1 | 0.00507
25 | CCc1nnc(NC(=O)CSc2nnc3scc(-c4ccc(C)cc4)n23)s1 | 0.00638
26 | Cn1c(/C=N/n2cnnc2)nc2ccccc21 | 0.00495
27 | CC1CN(C(=O)c2cc3cc(Cl)cc(Cl)c3oc2=O)CC(C)O1 (centres undefined) | 0.00693
28 | C=CCOc1nc2c(c(=O)n(C)c(=O)n2C)n1C | 0.00278
29 | CCOc1cccc(C(=O)N(Cc2ccco2)C2CCS(=O)(=O)C2)c1 (centres undefined) | 0.00467
30 | Cn1c(COc2ccc(Cl)cc2)nnc1SCC(=O)NC1CCCCC1 | 0.00395
31 | Cc1cccc2cc(COC(=O)C(C)(C)C)c(=O)[nH]c12 | 0.0027
32 | Cc1cccc(-c2c3c(=O)n(C)c(=O)n(C)c3cn2-c2ccc(O)cc2)c1 | 0.00566
33 | Cc1ccc(CN2C(=O)CCC2C(=O)NCCCN2CCC(C)CC2)cc1 (centres undefined) | 0.00384
34 | Cc1cccc(Nc2nc(N)nc(CN3CCC(C(N)=O)CC3)n2)c1C | 0.0067
35 | COc1cc(OC)nc(NC(=O)CSc2nc3ccccc3o2)n1 | 0.00329
36 | CCCC(c1nnnn1Cc1ccc(OC)cc1)N1CCN(c2ccccc2OC)CC1 (centres undefined) | 0.00492
37 | COc1cccc(N2CCN(Cc3nc(N)nc(Nc4ccccc4)n3)CC2)c1 | 0.00543
38 | Cc1nc2ccc(Br)cn2c1NC(C)(C)C | 0.00552
39 | O=C(Nc1ccc(Cl)c(C(F)(F)F)c1)N1CCCC(O)C1 (centres undefined) | 0.00599
